The list is not random: actives were taken first. Their share in the collection is about 3.1%.
uPA surface inh: blocks generation of uPA at the cell surface; cell surface uPA generation assay, qHTS; Potency, µM (highest dose often 38.3 µM), inactives show at the top dose activity change, negative = inhibition, actives largely listed as inhibitors; actives 0.31% (n = 330,000); active = well fitted inhibition curve with a large enough effect; inconclusive = small, poorly fitted or top-dose-only effect; inactive = no such curve, though single readings can be large or run the other way; tested in mouse RAW 264.7 cells; note: potency is the fitted concentration of half-maximal effect; % is set by controls: 0 for no effect and ±100 for the full control effect; nearly all actives have a fitted effect of over 55% in size
VDR inhibitor: blocks the human vitamin D receptor; VDR-SRC2-3 peptide fluorescence polarization, 2 h; actives 0.93% (n = 400,000); P11473; Potency, µM, without a hit: max response, negative = inhibition, most hits filed as inhibitors; AID 504847; note: potency is the fitted concentration of half-maximal effect; % is set by controls: 0 for no effect and ±100 for the full control effect
Target sequence (P11473 whole entry, looked up): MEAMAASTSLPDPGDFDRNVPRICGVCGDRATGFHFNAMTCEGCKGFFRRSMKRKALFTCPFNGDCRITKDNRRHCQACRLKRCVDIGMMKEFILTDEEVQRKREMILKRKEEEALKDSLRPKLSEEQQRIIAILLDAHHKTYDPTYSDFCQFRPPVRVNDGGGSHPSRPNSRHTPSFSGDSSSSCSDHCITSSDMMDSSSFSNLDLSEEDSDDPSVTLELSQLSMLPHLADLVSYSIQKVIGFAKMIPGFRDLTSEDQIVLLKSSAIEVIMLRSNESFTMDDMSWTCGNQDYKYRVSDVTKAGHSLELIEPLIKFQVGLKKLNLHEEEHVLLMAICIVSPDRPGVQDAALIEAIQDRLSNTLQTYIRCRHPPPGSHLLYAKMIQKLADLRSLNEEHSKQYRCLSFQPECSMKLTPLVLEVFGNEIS
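After 23 nl compound addition and a short centrifugation, plates sat for 2 hours at ambient temperature; polarization of fluorescence then indicated loss of VDR binding to peptide SRC2-3.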
PLK1 PBD block: PLK1 (human) polo-box domain binding inhibition; Plk1 PBD binding of FITC phosphopeptide, fluorescence polarization; Potency, µM, inactives show max response, negative = inhibition, actives largely listed as inhibitors; actives 2.8% (n = 360,000); AID 720504; note: potency is the fitted concentration of half-maximal effect; series mostly up to about 57 µM; % is set by controls: 0 for no effect and ±100 for the full control effect; nearly all actives have a fitted effect of over 65% in size
TSHR antag: human thyrotropin receptor antagonism | P16473 | activity change, negative = inhibition, % at 11.5 µM | TSHR-expressing cells, TSH-stimulated cAMP HTRF, 2 h; active compounds read low | actives 0.2% (n = 330,000) | AID 504810;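 active = activity change below a set negative limit, meaning inhibition stronger than a set level, cut at about -70% in these data; inconclusive = activity change between two set negative limits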; note: % is set by controls: 0 for no effect and ±100 for the full control effect
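TSHR-expressing cells were treated with compounds, then stimulated with TSH at EC80 (4nM final) for 2 hours at 37 deg C. Cellular cAMP was measured by HTRF competition between lysate cAMP and cAMP-d2 for a cryptate-labelled anti-cAMP antibody.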
PTAP TSG101 blk: blocks PTAP/TSG101 interaction to inhibit HIV-1 budding; Q99816; Fluorescence polarization, FITC-PTAP peptide / Tsg101 binding; Potency, µM (top dose mostly 115 µM), without a hit: at the highest dose activity change, negative = inhibition, usual class: inhibitors; 340,000 tested, under 10 active; active = well fitted inhibition curve with a large enough effect in the main read-out, with a control signal flat, not every such curve was filed as active; inconclusive = small, poorly fitted or top-dose-only effect, or effect the other way, or a change in a side signal; inactive = no such curve, though single readings can be large or run the other way; note: potency is the fitted concentration of half-maximal effect; % of control where 0% means no effect
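Tsg101 binding domain (10 uM final) was mixed with compound and a FITC-labeled PTAP peptide (50 nM final) in HEPES pH 7.5 buffer with NaCl, Tween 20, EDTA and TCEP; fluorescence polarization was read after 20 min at r.t.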
TbPYK confirm: Trypanosoma brucei pyruvate kinase inhibition, cherry-pick confirmation | shares compounds with PLK1 PBD block | recombinant TbPYK, Kinase-Glo ATP luminescence | Potency, µM (top dose mostly 76.9 µM), without a hit: at the top dose activity change, negative = inhibition, hits mostly inhibitors | actives 67% (n = 890) | AID 720569; note: potency is the fitted concentration of half-maximal effect; % is set by controls: 0 for no effect and ±100 for the full control effect; nearly all actives have a fitted effect of over 70% in size
TbPYK orthogonal: orthogonal confirmation of Trypanosoma brucei pyruvate kinase inhibitors; recombinant TbPYK, ADP-Glo luminescence, 60 min; Potency, µM (highest dose often 76.9 µM), without a hit: at the highest dose activity change, negative = inhibition, actives largely listed as inhibitors; actives 62% (n = 890); AID 720584; shares compounds with PLK1 PBD block; note: potency is the fitted concentration of half-maximal effect; % is set by controls: 0 for no effect and ±100 for the full control effect; nearly all actives have a fitted effect of over 75% in size
* = called active by the depositor; ? = inconclusive; · = no result shown. Unless noted, calls come from the whole dose curve; as a rule, active = well fitted curve in the direction sought with a large enough effect; inconclusive = small, poorly fitted or top-dose-only effect, or another doubt; inactive = no such curve, though single readings can be large; an effect the other way counts as inactive or inconclusive.

SMILES	uPA surface inh	VDR inhibitor	PLK1 PBD block	TSHR antag	PTAP TSG101 blk	TbPYK confirm	TbPYK orthogonal
N#CC1=C2SCN(c3ccc(F)cc3)CN2C(=O)CC1c1cccc(F)c1 (centres undefined)	6%	?	27µM*	4	7%	4µM*	2µM*
Cc1ccc(C)c(N2CCN(C(=O)c3cnn(C(C)(C)C)c3C3CCN(C(=O)OC(C)(C)C)CC3)CC2)c1	·	2%	·	·	·	·	·
CCCn1c(C)cc(C(=O)COC(=O)c2ccc[nH]c2=O)c1C	-2%	-7%	-14%	13	-5%	·	·
COc1cccc(C(c2sc3nc(C)nn3c2O)N2CCc3ccccc3C2)c1 (centres undefined)	2%	-22%	?	3	1%	20µM*	25µM*
CCOC(=O)C1=CCN(S(=O)(=O)c2ccc(C)cc2)C1c1ccccc1F (centres undefined)	·	·	2%	·	·	·	·
COc1ccc2nc(Nc3sc4c(c3C(N)=O)CCCC4)sc2c1	-6%	?	?	-1	-1%	6.3µM*	7.9µM*
COc1cc(C(=O)NC2CCN(Cc3ccccc3)CC2)cc(Cl)c1OC	10%	18%	-1%	-2	1%	·	·
COCCn1c(C)cc(C(=O)COC(=O)c2ccc3ncsc3c2)c1C	-6%	-11%	2.4µM*	-3	-3%	-1%	0%
COc1cccc(/C=C/C(=O)Nc2cccc(C(C)=O)c2)c1OC	?	-11%	2%	-9	-1%	·	·
COc1ccc(S(=O)(=O)N(C(C)=O)c2ccc3oc(=O)sc3c2)cc1	0%	79µM*	-27%	-18	-9%	?	16µM*
COc1cc(/C=C(/C(=O)O)c2ccc(-c3ccccc3)cc2)cc(OC)c1OC	-6%	-6%	-17%	-10	-4%	·	·
CSc1cnn(Cc2ccccc2)c(=O)c1SCc1ccccc1	-3%	?	?	-41	-1%	14µM*	22µM*
Cc1nonc1C(=O)N/N=C/c1ccc(O)cc1O	-11%	9%	-6%	12	-2%	28µM*	-1%
COc1cc(/C=N/N=C2/NC(=O)C(CC(=O)O)S2)ccc1OCc1ccc(Cl)cc1 (centres undefined)	3%	-26%	-23%	4	-2%	16µM*	35µM*
NS(=O)(=O)c1ccc(CCNC(=O)c2cncc(Br)c2)cc1	3%	?	3µM*	3	-1%	4%	-2%
COc1cc2c(cc1OC)C(c1ccc([N+](=O)[O-])cc1)NCC2 (centres undefined)	-12%	-18%	12%	2	-4%	-6%	-9%
NC(=O)C[C@@H](N)C(=O)O	·	4%	·	·	·	·	·
CCOC(=O)CN=C1CC(C)(C)CC2=C1Sc1ncnc(N(C)C)c1N2	1%	-13%	-20%	-1	-1%	20µM*	14µM*
C[C@@H]1CN([C@H](C)CO)C(=O)CCCn2nncc2CO[C@H]1CN(C)Cc1ccncc1	·	·	-4%	·	·	·	·
Cc1ccc(C(=O)NC2CC3CCC(C2)N3C)cc1 (centres undefined)	18%	2%	-3%	-4	-1%	·	·
O=C(CCCn1c(=S)[nH]c2ccsc2c1=O)Nc1ccc2c(c1)OCCO2	3%	-17%	-7%	-4	-4%	10µM*	14µM*
Cc1snc(SCC(=O)c2ccc([N+](=O)[O-])cc2)c1C#N	1%	?	9.5µM*	-10	2%	18µM*	20µM*
O=C1S/C(=C\c2ccc(N3CCOCC3)o2)C(=O)N1Cc1c(F)cccc1Cl	-17%	?	55%	-23	?	18µM*	14µM*
C=C1C(C2(C)C=CC(=O)C(C)(C)C2CC(=O)OC)CC[C@@]2(C)C(c3ccoc3)OC(=O)C3OC132 (some centres undefined)	·	-5%	·	·	·	·	·
CC(C)(C)C(=O)Nc1ccc(-c2nc3ccccc3s2)cc1	·	4%	·	·	·	·	·
NC(=O)c1ccc(N2CCN(c3ccc(O)cc3)CC2)c([N+](=O)[O-])c1	-12%	-11%	-5%	-10	-2%	14µM*	?
CN1CCN(S(=O)(=O)c2ccc(Cl)s2)CC1	-3%	9%	2%	-6	-4%	·	·
CC(=O)OCC1=C(C(=O)O)N2C(=O)C(NC(=O)COc3ccc(F)cc3)C2SC1 (centres undefined)	2%	7%	?	8	-9%	·	·
